Compounds without any hit were thinned out: in the full panel of roughly 79,000, 15% have a hit. No stated cut-off is given here; in the data, active means growth inhibition above about 70%; inactive means the rest.
Key:
[1] = NCI Yeast Anticancer Drug Screen. Data for the rad50 strain (AID 155);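 further: 0% = growth of vehicle-only cultures of the same strain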; conditions: S. cerevisiae rad50 strain growth inhibition; at 50.0 µM; hits give high values
How it was run: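 Inhibition values express reduced yeast growth in compound-treated cultures relative to vehicle-treated controls.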

[2] = NCI Yeast Anticancer Drug Screen. Data for the mec2-1 strain (AID 157); conditions: S. cerevisiae mec2-1 strain, at 50.0 µM, hits give high values
How it was run: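 Each compound was tested on mec2-1 yeast, a strain altered in DNA damage repair or cell cycle control. Growth inhibition is reported relative to vehicle.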

[3] = NCI Yeast Anticancer Drug Screen. Data for the sgs1 mgt1 strain (AID 161);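 further: 0% = growth of cultures given vehicle only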; conditions: S. cerevisiae sgs1 mgt1 strain, at 50.0 µM, hits give high values
How it was run: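 Genetically altered yeast, compound exposure, growth inhibition relative to vehicle.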

[4] = NCI Yeast Anticancer Drug Screen. Data for the cln2 rad14 strain (AID 165);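 further: 0% = growth equal to vehicle treated cultures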; conditions: S. cerevisiae cln2 rad14 strain, at 50.0 µM, hits give high values
How it was run: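 Test compounds were added to cln2 rad14 yeast cultures; inhibition of growth was then determined by comparison with vehicle treatment.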

[5] = NCI Yeast Anticancer Drug Screen. Data for the bub3 strain (AID 167); conditions: S. cerevisiae bub3 mutant strain, at 50.0 µM, hits give high values
How it was run: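 Steps: expose the mutant yeast strain to compound; grow alongside vehicle-treated cultures; measure growth; express inhibition against the vehicle cultures.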

[6] = NCI Yeast Anticancer Drug Screen. Data for the mlh1 rad18 strain (AID 175); conditions: S. cerevisiae mlh1 rad18 strain growth inhibition; at 50.0 µM; hits give high values
How it was run: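 Inhibition values reflect reduced growth of mutant yeast versus vehicle-treated controls following compound exposure; the mutations affect DNA damage repair.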

Measured: growth inhibition

NC(=S)N/N=C1/CC(=O)N(c2ccccc2)C1c1ccccc1 (stereo not given)
inactive: [1] 32.6% | [2] 13.2% | [3] 37% | [4] -2.8% | [5] 32.4% | [6] 38.9%

NC(N)=Nc1ccccc1OC1OC(CO)C(O)C(O)C1O (stereo not given)
inactive: [1] -12.4% | [2] 16.1% | [3] 2.55% | [4] -50.5% | [5] -7% | [6] -2.25%

Cc1cc(Br)c2c(c1N)C(=O)c1ccccc1C2=O
inactive: [1] 23.6% | [2] 35% | [3] 31.4% | [4] -7.75% | [5] 7.1% | [6] 15.6%

CN(C)CCN(C(=Nc1ccccc1)N1CCCC1)c1ccccc1
inactive: [1] -18.7% | [2] -30.8% | [3] -30.4% | [4] 17.1% | [5] 0.45% | [6] 4.5%

O/N=C/c1nc2ccccc2s1
inactive: [1] 10.2% | [2] 22.8% | [3] -3.65% | [4] -55.6% | [5] -17.6% | [6] 23.8%

CS(=O)(=O)OCC(O)C(O)C(OS(C)(=O)=O)C(O)COS(C)(=O)=O (stereo not given)
inactive: [1] 7.1% | [2] 1.75% | [3] -7.75% | [4] 21.3% | [5] -8.55% | [6] 7.35%

COc1cc2c(cc1OC)[C@H]1C(COC(=O)c3ccccc3)CSC(=Nc3ccccc3)N1CC2 (stereo not given in full)
inactive: [1] 21.9% | [2] 17.6% | [3] 36% | [4] 49.8% | [5] 36.9% | [6] 22.3%

CCOC(=O)C(CN(CC)CC)c1ccccc1 (stereo not given)
inactive: [1] -1.15% | [2] -6.35% | [3] -3.25% | [4] 1.8% | [5] 1.95% | [6] 10.3%

O=C1c2c(-c3ccccc3)ccc(-c3ccccc3)c2C(=O)c2c(-c3ccccc3)ccc(-c3ccccc3)c21
inactive: [1] -4.4% | [2] -3.4% | [3] 2.3% | [4] -6.8% | [5] -2.6% | [6] -13.6%

CN(C)CCCNc1ccc2ncn3c4ccccc4c(=O)c1c23
inactive: [1] -2.15% | [2] 6.2% | [3] -3.35% | [4] 20.9% | [5] 1.5% | [6] 22.4%

COc1ccc2c(c1)CC1(CC2)NCC(=O)NC1=O (stereo not given)
inactive: [1] 7.9% | [2] 15.6% | [3] -11.8% | [4] -2% | [5] 5.8% | [6] 12.4%

CCOC(=O)C1=C(C(=O)c2ccc(OC)cc2)C(c2ccc(OC)c(OC)c2)C(C(=O)c2ccc(OC)cc2)=C(C(=O)OCC)N1
inactive: [1] -44.4% | [2] -20% | [3] -32.2% | [4] -24.6% | [5] -23% | [6] -18.8%

COc1ccc2c(=O)c(O)c(-c3ccccc3)oc2c1
inactive: [1] 22.8% | [2] -18.9% | [3] 42.5% | [4] 10.4% | [5] 15.2% | [6] 8.25%

CC(=O)Nc1cccc(C)n1
inactive: [1] -17.8% | [2] -3.2% | [3] 1.6% | [4] -71.8% | [5] -0.95% | [6] 1.7%

C[N+](C)(C)CC(=O)N/N=C(/Cc1nc2c3c(ccc2[nH]c1=O)C(=O)c1ccccc1C3=O)C(=O)Nc1ccc(Cl)c(Cl)c1
inactive: [1] 1.05% | [2] -6.8% | [3] -7.8% | [4] 18.8% | [5] 7.5% | [6] 30.9%

Cc1cc(C)n(-c2ccncc2[N+](=O)[O-])n1
inactive: [1] 7.55% | [2] 17.9% | [3] -2.45% | [4] -13.8% | [5] 9.05% | [6] 0.2%

CCOC(=O)C(/C=N/Nc1ccc([N+](=O)[O-])cc1[N+](=O)[O-])Oc1cccc(OC)c1 (stereo not given)
inactive: [1] -8.85% | [2] -8.4% | [3] -19.8% | [4] -15.1% | [5] -8.75% | [6] -1.55%

COc1cc(C)c2c(c1)C=C[C@@H]1[C@@H]2CC[C@]2(C)C(=O)CC[C@@H]12
inactive: [1] -10.1% | [2] 3.3% | [3] -2.55% | [4] -48.2% | [5] -0.05% | [6] -3.1%

O=C(O)c1ccc(Cl)cc1[N+](=O)[O-]
inactive: [1] 23.4% | [2] -8.5% | [3] 21.6% | [4] 19.9% | [5] 0.5% | [6] 25.1%

CC1C(c2ccccc2)NC(c2ccccc2)C(C)C1(O)c1ccccc1 (stereo not given)
inactive: [1] 10.3% | [2] 5.3% | [3] 11.6% | [4] -23.1% | [5] 11.1% | [6] 16.4%
